From PubChem BioAssay (Tox21) come the findings set out here.

SMILES strings stand for the structures. Inconclusive results are not listed. Active and inactive are the calls of the source. The call rests on the fitted dose curve. Where a SMILES comes first, the peptide text is derived from it. [ ]: non-standard residue; d: D form. pGlu = O=C1CC[C@@H](C(=O)O)N1

This assay in a line: qHTS assay to identify small molecule agonists of the AP-1 signaling pathway - cell viability counter screen (AID 1159525). Further: nearly all actives have a fitted effect of over 55% in size. The note with it: ME-180 (cervical carcinoma) AP-1-bla cells viability, ATP luminescence, 5 h; series mostly up to 76.8 µM. The source says:
National Center for Advancing Translational Sciences [NCATS]
NIH Chemical Genomics Center [NCGC]
U.S. Environmental Protection Agency [EPA]
National Institutes of Environmental Health Sciences [NIEHS]
National Toxicology Program [NTP]
U.S. Food and Drug Administration [FDA]
Activator protein-1 (AP-1), a transcription factor, plays an important role in tumor genesis by regulating genes involved in cell proliferation, differentiation, apoptosis, and angiogenesis. AP-1 activity is induced by a complex network of signaling pathways that involves extracellular signals, such as growth factors. The AP-1 protein complex formed from c-Fos and c-Jun binding to the AP-1 response element results in transcriptional activation of genes containing such elements within their promoter.
Low molecular weight molecules have been discovered and developed to modulate various components of these signaling pathways, for example, MAP kinase inhibitors. However, many points of pathway modulation remain untested due to the lack of chemical probes making this signaling locus of general interest.
Using a beta-lactamase reporter-gene under control of the AP-1 response element, a cell-based assay [CellSensor(TM) AP-1-bla ME-180 developed by Invitrogen Corp.] was used to measure EGF-induced signaling. The Tox21 10K library compounds were measured for their ability to positively modulate the action of EC50 EGF on reporter gene activity. Compounds were screened in a 15-pt titration series in 1536-well format. The cytotoxicity of the Tox21 compound library against this cell line was tested in parallel by measuring the intra cellular ATP content in the same wells.
Tox21 Assay Protocol Summary:
2500 cells/5uL in Opti-MEM medium containing 0.5% dialyzed FBS, 0.1 mM NEAA, 1 mM sodium pyruvate and 10 mM HEPES was dispensed into 1536-well black wall/clear bottom plates using a Multidrop dispenser and cells were cultured at 37 degrees Celsius overnight. Next day 23 nL of compounds dissolved in DMSO, positive controls or DMSO were delivered to each well using a pin tool. The plates were incubated at 37 degrees Celsius for 5 hours. 1 uL of LiveBLAzerTM B/G FRET substrate (Solution A+B+C+D) was added to each well using a Flying Reagent Dispenser. After incubated at room temperature for 2.5 hours the plates were measured on an EnVision plate reader at Excitation 405nm, Emission1=460nm and Emission 2=530nm. The %Activity was determined from the ratio of 460nm/530nm.
After the plates were read for Beta-Lactamase assay on Envision; 3 ul Cell Titer Glo (Promega) was added to measure the cytotoxicity and the plates were then incubated at RT in dark for 30 min. The luminescence was read on ViewLux (Perkin Elmer, Shelton, CT) using 6 sec exposure. ViewLux data was expressed as relative luminescence units.
For primary data analysis, raw plate reads for each titration point were first normalized relative to […] EGF control (100%) and DMSO only wells (basal, 0%).
For primary data analysis for viability assay, raw plate reads for each titration point were first normalized Tetra n-octyl ammonium bromide control (-100%) and DMSO (control, 100%).
On the technique in general: Quantitative high-throughput screening tests each substance at several concentrations.
Take `CCN1C=CN(C)C1C` (stereo not given): the outcome was inactive.

Consider `COc1ccccc1OCC1CNC(=O)O1` (stereo not given), for which the compound was called inactive.

`C1CCC2(CCCCO2)OC1`: the outcome was inactive.

Consider `Cc1ncc([C@@H](CCCCCCc2ccc3c(n2)NCCC3)CC(=O)O)cn1`, for which the call was inactive.

For the compound `CC1OC1C1CCC2(C)OC2C1` (stereo not given), the compound was called inactive.

`[Ca+2]`: the result was inactive.

Turning to `C=CC(=O)OCCCl`, the outcome was inactive.

Take `CCCCCCC#CC(=O)OC`: the outcome was inactive.

Consider `N[C@@H](CCC(=O)O)C(=O)O`, for which the compound was called inactive.

For the compound `CC(=O)C1CCCCC1=O` (stereo not given), the result was inactive.

For `CCCC[N+](C)(CCCC)CCCC`, the result was inactive.

On to `CCCC(=O)O[C@]1(C(=O)CC)CC[C@H]2[C@@H]3CCC4=CC(=O)CC[C@]4(C)[C@H]3[C@@H](O)C[C@@]21C`, for which the outcome was inactive.

`CC(C)c1ccc2ncccc2c1`: the outcome was inactive.

`CCCO[Si](OCCC)(OCCC)OCCC`: the outcome was inactive.

In the case of `CC(COc1ccccc1)NN` (stereo not given), the result was inactive.

Regarding `CCNC(=O)[C@@H]1CCCN1C(=O)[C@H](CCCN=C(N)N)NC(=O)[C@H](CC(C)C)NC(=O)CNC(=O)[C@H](Cc1ccc(O)cc1)NC(=O)[C@H](CO)NC(=O)[C@H](Cc1c[nH]c2ccccc12)NC(=O)[C@H](Cc1cnc[nH]1)NC(=O)[C@@H]1CCC(=O)N1` ([pGlu]HWSYGLRP-NHEt), the result was inactive.

For `CCOC(=O)CCC(=O)OCC`, the outcome was inactive.

In the case of `CC(=O)OCC(=O)[C@@]1(O)[C@H](C)C[C@H]2[C@@H]3CCC4=CC(=O)C=C[C@]4(C)[C@@]3(F)[C@@H](O)C[C@@]21C`, the compound was classed as inactive.

Regarding `Cc1ccc(-c2ncc(Cl)cc2-c2ccc(S(C)(=O)=O)cc2)cn1`, the result was inactive.

Regarding `CC(CO)(CO)[N+](=O)[O-]`, the compound was classed as inactive.

In the case of `O=S(=O)(O)c1cccc2c(S(=O)(=O)O)cccc12`, the call was inactive.

Turning to `CCNS(=O)(=O)c1ccc(C)cc1`, the result was inactive.

Turning to `COc1cc(C(=O)OC(COCCC(C)C)CN2CCOCC2)cc(OC)c1OC` (stereo not given), the outcome was inactive.

With `CC1=CC(=O)[C@H]2C[C@@H]1C2(C)C`, the call was inactive.

On to `O=C(O)CCCC[P+](c1ccccc1)(c1ccccc1)c1ccccc1`, for which the compound was classed as inactive.

Regarding `NCCCC[C@H](N[C@@H](CCc1ccccc1)C(=O)O)C(=O)N1CCC[C@H]1C(=O)O`, the compound was called inactive.

Turning to `O=C(O)c1cn(C2CC2)c2cc(N3CCNCC3)c(F)cc2c1=O`, the compound was classed as inactive.

Turning to `NC(=O)N[C@@H](CCC(=O)O)C(=O)O`, the call was inactive.

As for `C=C[Si](OC(C)=O)(OC(C)=O)OC(C)=O`, the outcome was inactive.

Consider `O=C(O)c1cc(C(=O)O)cc(C(=O)O)c1`, for which the outcome was inactive.

With `NC(=O)NC1N=C([O][Al])NC1=O` (stereo not given), the compound was classed as inactive.

For the compound `C[N+]1(C)CCCC(OC(=O)C(O)(c2ccccc2)c2ccccc2)C1` (stereo not given), the call was inactive.

As for `CN(C)C(=O)Oc1ccc[n+](C)c1`, the compound was called inactive.

On to `Clc1cc(Cl)c(Cl)nc1Cl`, for which the compound was classed as inactive.

As for `CC(C)CCCO`, the result was inactive.

As to `C[N+](C)(CCOc1ccccc1)Cc1cccs1`, the call was inactive.

Take `CC(C)=CCC/C(C)=C/C#N`: the call was inactive.

Consider `NS(=O)(=O)Cc1noc2ccccc12`, for which the compound was classed as inactive.

`CC(=O)NC(=O)c1ccccc1O`: the call was inactive.

`[K+]`: the outcome was inactive.
